Experimental data taken from PMC7862700, “An all-to-all approach to the identification of sequence-specific readers for epigenetic DNA modifications on cytosine”.

Experiments:
Test in all cases: DAPPL (digital affinity profiling via proximity ligation, sequencing); 10 mM Tris-HCl pH 7.5, 50 mM NaCl, 1 mM DTT, 4% glycerol, room temperature, 30 min; GST-TFs on glutathione beads, 16-mer random dsDNA library, 0.1% formaldehyde crosslink after washing; high values mean tight binding
FEV = biological target: T1, FEV (Homo sapiens, UniProt Q99581 1-238); settings: protein: recombinant; tags: N-terminal GST; dsDNA, one strand shown
T1 sequence: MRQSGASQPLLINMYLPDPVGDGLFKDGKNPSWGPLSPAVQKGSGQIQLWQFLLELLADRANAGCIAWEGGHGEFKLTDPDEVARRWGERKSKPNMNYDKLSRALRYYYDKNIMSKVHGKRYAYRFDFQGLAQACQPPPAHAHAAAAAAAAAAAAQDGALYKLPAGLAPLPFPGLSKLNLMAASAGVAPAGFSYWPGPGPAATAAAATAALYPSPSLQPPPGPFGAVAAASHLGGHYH
Method in brief: (§1)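 Human transcription factors fused to GST were expressed in yeast, captured on glutathione beads, given DNA barcodes and pooled with a GST-only negative control. Pools were incubated with 200 nmole of a 16-mer random double-stranded DNA library in Tris/NaCl/DTT/glycerol buffer at room temperature for 30 min. They were then washed, crosslinked with 0.1% formaldehyde, proximity-ligated (BsaI/T4 ligase, 1 h, 37 °C), PCR-amplified and sequenced on an Illumina NextSeq500. Binding signal is each 6-mer's read frequency for a factor divided by its frequency for the GST control.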

ETV5 = ETV5 (Homo sapiens, UniProt P41161 1-510); settings: protein: recombinant; tags: N-terminal GST; dsDNA, one strand shown
ETV5, sequence (P41161 whole entry): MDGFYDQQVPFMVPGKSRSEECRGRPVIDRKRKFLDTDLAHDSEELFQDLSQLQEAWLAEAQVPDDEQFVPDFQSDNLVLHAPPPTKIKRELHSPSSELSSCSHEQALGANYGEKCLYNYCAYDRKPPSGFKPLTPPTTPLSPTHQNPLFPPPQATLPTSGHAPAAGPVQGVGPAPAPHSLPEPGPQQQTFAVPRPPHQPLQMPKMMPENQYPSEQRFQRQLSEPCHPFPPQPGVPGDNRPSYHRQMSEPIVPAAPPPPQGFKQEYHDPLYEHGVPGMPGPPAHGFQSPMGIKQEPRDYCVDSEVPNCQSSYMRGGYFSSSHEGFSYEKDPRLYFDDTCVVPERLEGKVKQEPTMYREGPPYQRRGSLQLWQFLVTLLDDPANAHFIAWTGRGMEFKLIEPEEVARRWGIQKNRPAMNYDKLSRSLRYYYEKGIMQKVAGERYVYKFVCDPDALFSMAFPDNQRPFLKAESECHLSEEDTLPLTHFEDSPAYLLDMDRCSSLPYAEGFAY
Method in brief: as §1

HSF1 = HSF1 (Homo sapiens, UniProt Q00613 1-529); settings: protein: recombinant; tags: N-terminal GST; chain copies: 3; dsDNA, one strand shown
HSF1, sequence (Q00613 whole entry): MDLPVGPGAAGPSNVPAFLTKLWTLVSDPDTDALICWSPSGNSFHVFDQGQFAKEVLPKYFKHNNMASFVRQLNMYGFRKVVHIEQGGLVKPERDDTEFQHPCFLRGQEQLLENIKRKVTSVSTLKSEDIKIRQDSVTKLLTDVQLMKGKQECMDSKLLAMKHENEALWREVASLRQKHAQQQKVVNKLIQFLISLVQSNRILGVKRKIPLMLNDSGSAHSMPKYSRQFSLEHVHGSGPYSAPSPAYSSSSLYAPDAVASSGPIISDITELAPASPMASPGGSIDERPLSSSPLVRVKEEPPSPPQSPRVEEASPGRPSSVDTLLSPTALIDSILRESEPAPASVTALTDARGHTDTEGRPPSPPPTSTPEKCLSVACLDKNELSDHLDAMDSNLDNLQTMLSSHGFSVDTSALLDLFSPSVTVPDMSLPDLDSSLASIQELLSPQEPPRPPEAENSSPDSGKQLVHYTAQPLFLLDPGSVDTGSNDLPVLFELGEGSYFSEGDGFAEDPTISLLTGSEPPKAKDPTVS
Method in brief: as §1

SPIC = biological target: T2, SPIC (Homo sapiens, UniProt Q8N5J4 1-248); settings: protein: recombinant; tags: N-terminal GST; dsDNA, one strand shown
T2 sequence: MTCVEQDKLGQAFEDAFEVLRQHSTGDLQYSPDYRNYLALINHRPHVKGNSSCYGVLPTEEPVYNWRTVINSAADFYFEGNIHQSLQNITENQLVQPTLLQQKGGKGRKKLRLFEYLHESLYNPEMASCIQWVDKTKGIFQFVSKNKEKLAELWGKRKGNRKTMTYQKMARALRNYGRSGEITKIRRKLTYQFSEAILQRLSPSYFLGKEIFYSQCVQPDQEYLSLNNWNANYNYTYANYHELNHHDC
Method in brief: as §1

ELF4 = ELF4 (Homo sapiens, UniProt Q99607 1-663); settings: protein: recombinant; tags: N-terminal GST; dsDNA, one strand shown
ELF4, sequence (Q99607 whole entry): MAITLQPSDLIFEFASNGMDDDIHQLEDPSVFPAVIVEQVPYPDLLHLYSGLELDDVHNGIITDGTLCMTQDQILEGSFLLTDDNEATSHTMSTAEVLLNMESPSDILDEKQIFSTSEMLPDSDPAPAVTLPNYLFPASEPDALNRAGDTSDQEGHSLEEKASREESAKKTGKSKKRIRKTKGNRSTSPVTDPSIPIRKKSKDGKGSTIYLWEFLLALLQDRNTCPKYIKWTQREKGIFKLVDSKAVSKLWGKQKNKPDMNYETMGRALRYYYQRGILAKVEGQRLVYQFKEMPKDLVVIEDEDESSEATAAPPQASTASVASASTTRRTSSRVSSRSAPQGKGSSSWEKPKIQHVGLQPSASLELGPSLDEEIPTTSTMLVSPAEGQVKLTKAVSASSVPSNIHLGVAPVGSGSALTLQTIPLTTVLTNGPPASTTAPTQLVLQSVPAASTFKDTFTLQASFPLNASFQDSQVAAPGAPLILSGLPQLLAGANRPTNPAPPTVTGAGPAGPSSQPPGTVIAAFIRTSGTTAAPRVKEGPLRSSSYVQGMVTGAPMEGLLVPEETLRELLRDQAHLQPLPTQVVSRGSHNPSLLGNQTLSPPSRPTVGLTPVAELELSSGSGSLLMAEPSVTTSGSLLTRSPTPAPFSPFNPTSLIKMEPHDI
Method in brief: as §1

ELK4 = biological target: T3, ELK4 (Homo sapiens, UniProt P28324-2 1-405); settings: protein: recombinant; tags: N-terminal GST; dsDNA, one strand shown
T3 sequence: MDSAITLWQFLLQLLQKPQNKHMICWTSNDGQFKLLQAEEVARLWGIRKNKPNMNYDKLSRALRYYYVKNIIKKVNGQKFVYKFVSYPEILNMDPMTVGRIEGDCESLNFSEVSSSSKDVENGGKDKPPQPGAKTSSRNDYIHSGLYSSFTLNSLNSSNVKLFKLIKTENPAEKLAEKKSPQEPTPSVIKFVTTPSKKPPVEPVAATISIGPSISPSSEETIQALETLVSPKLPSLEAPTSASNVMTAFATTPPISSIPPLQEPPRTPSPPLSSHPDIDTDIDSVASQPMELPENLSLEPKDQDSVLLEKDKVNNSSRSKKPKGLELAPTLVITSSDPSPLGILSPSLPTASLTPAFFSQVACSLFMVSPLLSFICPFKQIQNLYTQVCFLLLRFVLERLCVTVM
Method in brief: as §1

ETV2 = biological target: T4, ETV2 (Homo sapiens, UniProt O00321 1-342); settings: protein: recombinant; tags: N-terminal GST; dsDNA, one strand shown
T4 sequence: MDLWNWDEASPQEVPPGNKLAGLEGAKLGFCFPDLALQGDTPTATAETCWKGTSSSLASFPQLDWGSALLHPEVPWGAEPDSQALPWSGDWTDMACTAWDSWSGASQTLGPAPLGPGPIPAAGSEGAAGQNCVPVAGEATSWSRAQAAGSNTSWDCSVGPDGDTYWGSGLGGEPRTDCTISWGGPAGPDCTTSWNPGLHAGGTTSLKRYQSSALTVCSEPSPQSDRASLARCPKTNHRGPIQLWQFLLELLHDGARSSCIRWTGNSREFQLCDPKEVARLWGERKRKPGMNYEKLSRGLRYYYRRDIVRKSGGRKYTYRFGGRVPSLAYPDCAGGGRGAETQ
Method in brief: as §1

ELF3 = biological target: T5, ELF3 (Homo sapiens, UniProt P78545 1-371); settings: protein: recombinant; tags: N-terminal GST; dsDNA, one strand shown
T5 sequence: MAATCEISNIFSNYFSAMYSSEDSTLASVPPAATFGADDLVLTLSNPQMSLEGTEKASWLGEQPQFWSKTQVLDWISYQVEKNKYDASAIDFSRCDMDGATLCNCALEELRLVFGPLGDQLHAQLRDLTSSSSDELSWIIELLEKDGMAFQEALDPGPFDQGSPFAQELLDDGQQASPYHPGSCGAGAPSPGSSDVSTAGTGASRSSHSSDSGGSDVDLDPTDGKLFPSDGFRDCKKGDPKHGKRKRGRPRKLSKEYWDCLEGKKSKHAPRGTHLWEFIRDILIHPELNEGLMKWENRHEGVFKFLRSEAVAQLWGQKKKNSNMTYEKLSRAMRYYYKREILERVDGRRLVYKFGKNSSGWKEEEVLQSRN
Method in brief: as §1

CRX = CRX (Homo sapiens, UniProt O43186 1-299); settings: protein: recombinant; tags: N-terminal GST; dsDNA, one strand shown
CRX, sequence (O43186 whole entry): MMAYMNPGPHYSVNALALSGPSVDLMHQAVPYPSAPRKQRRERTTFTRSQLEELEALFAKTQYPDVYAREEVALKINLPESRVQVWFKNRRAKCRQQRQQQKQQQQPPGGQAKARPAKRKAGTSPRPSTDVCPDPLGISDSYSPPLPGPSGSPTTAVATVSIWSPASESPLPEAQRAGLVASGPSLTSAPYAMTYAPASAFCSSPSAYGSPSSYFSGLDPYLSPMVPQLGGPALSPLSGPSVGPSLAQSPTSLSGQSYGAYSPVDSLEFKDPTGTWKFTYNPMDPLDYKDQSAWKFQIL
Method in brief: as §1

ETV1 = ETV1 (Homo sapiens, UniProt P50549 1-477); settings: protein: recombinant; tags: N-terminal GST; dsDNA, one strand shown
ETV1, sequence (P50549 whole entry): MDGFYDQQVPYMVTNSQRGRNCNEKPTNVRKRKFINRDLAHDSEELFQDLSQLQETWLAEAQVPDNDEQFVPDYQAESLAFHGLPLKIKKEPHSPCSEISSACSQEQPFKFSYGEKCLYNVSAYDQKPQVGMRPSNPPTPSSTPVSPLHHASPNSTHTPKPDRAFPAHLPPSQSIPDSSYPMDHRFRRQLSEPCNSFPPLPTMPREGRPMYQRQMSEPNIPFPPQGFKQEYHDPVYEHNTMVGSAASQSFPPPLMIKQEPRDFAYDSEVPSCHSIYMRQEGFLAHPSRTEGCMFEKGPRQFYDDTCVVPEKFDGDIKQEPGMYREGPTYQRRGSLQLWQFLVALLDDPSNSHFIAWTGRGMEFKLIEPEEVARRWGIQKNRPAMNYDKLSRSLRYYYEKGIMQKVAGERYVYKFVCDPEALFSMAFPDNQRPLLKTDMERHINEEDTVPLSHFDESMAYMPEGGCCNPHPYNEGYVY
Method in brief: as §1

ERF = biological target: T6, ERF (Homo sapiens, UniProt P50548 1-548); settings: protein: recombinant; tags: N-terminal GST; dsDNA, one strand shown
T6 sequence: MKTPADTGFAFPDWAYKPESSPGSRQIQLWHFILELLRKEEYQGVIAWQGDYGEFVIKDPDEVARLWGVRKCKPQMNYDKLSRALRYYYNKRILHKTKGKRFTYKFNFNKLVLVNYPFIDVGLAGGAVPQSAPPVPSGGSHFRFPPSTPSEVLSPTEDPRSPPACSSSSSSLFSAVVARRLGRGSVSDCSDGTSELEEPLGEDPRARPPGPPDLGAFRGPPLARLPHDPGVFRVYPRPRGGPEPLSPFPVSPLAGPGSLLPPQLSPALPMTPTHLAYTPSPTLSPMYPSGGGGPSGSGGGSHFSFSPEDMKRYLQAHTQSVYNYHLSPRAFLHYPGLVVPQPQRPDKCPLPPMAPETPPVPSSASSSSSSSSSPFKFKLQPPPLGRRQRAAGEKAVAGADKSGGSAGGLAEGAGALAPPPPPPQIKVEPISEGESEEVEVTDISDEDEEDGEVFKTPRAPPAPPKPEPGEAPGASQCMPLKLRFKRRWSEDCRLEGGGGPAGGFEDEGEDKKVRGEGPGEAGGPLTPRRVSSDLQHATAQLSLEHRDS
Method in brief: as §1

ETV3L = biological target: T7, ETV3L (Homo sapiens, UniProt Q6ZN32 1-361); settings: protein: recombinant; tags: N-terminal GST; dsDNA, one strand shown
T7 sequence: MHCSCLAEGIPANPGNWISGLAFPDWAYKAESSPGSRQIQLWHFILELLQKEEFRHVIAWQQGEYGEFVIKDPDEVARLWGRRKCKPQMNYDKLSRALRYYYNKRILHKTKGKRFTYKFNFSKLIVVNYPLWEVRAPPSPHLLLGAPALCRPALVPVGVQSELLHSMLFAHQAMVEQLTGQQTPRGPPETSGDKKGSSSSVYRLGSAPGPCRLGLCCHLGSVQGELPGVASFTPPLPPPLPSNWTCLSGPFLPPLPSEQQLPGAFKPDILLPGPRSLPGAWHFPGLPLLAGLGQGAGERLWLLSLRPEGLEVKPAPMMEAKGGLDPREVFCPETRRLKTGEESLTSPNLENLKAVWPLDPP
Method in brief: as §1

ETS2 = biological target: T8, ETS2 (Homo sapiens, UniProt P15036 1-469); settings: protein: recombinant; tags: N-terminal GST; dsDNA, one strand shown
T8 sequence: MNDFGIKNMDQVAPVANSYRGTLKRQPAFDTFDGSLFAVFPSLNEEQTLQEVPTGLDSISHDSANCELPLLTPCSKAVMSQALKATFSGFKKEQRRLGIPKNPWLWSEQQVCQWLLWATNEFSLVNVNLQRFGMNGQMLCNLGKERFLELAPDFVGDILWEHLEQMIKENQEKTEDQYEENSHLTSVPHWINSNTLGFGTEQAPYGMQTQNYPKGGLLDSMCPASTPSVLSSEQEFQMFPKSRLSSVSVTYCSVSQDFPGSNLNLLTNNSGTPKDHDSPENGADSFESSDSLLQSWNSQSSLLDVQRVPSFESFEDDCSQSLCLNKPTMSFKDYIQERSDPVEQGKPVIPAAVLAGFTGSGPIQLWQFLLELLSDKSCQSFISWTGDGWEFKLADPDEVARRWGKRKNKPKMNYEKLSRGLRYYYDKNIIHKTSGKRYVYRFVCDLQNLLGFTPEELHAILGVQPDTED
Method in brief: as §1

SPDEF = biological target: T9, SPDEF (Homo sapiens, UniProt O95238 1-335); settings: protein: recombinant; tags: N-terminal GST; dsDNA, one strand shown
T9 sequence: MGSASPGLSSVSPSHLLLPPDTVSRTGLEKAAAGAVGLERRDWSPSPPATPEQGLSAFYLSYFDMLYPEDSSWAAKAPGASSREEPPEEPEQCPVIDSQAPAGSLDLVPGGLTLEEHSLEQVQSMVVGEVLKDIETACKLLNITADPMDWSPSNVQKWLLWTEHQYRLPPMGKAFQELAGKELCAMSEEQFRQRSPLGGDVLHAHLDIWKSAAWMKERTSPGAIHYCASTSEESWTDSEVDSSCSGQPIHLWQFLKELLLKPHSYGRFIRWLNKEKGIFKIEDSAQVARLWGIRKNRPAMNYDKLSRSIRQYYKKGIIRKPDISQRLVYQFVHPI
Method in brief: as §1

ETV7 = biological target: T10, ETV7 (Homo sapiens, UniProt Q9Y603 1-341); settings: protein: recombinant; tags: N-terminal GST; dsDNA, one strand shown
T10 sequence: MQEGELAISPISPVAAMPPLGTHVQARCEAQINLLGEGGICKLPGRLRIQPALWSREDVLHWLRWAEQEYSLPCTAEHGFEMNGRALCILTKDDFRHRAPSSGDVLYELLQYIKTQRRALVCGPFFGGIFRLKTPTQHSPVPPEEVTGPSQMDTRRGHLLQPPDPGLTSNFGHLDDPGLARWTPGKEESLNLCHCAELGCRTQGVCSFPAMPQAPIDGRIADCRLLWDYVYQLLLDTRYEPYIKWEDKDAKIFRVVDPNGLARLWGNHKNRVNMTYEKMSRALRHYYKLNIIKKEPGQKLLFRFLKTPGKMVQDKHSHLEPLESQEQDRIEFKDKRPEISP
Method in brief: as §1

ELF5 = biological target: T11, ELF5 (Homo sapiens, UniProt Q9UKW6-2 1-255); settings: protein: recombinant; tags: N-terminal GST; dsDNA, one strand shown
T11 sequence: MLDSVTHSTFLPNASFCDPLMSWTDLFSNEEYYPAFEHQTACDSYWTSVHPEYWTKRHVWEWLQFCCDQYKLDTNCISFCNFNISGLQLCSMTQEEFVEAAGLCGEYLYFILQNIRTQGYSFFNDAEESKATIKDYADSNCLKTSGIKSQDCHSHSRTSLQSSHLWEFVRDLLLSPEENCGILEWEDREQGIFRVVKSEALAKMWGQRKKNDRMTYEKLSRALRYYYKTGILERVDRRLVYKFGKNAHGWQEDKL
Method in brief: as §1

ETV3 = biological target: T12, ETV3 (Homo sapiens, UniProt P41162-2 1-143); settings: protein: recombinant; tags: N-terminal GST; dsDNA, one strand shown
T12 sequence: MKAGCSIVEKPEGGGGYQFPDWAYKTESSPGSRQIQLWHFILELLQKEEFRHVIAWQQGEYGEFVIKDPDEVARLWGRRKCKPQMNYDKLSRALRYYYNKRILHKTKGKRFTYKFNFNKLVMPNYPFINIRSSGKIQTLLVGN
Method in brief: as §1

ETV6 = ETV6 (Homo sapiens, UniProt P41212 1-452); settings: protein: recombinant; tags: N-terminal GST; dsDNA, one strand shown
ETV6, sequence (P41212 whole entry): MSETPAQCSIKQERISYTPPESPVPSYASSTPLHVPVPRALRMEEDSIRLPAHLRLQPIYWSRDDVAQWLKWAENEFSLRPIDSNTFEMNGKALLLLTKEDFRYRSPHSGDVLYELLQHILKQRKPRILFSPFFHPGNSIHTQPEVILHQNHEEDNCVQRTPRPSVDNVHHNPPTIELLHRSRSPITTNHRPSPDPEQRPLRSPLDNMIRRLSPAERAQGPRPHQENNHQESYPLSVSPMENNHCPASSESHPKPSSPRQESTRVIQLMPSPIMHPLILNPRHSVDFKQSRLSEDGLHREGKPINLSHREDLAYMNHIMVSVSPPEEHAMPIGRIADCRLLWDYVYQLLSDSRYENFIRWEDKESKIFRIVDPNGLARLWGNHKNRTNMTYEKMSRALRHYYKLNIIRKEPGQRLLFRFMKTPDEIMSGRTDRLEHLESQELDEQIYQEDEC
Method in brief: as §1

ATGCGA
binding signal (FEV): 1.17 fold enrichment (6-mer frequency, TF over GST control) | binding signal (ETV5): 1.17 fold enrichment (6-mer frequency, TF over GST control) | binding signal (HSF1): 1.22 fold enrichment (6-mer frequency, TF over GST control) | binding signal (SPIC): 1.26 fold enrichment (6-mer frequency, TF over GST control) | binding signal (ELF4): 1.29 fold enrichment (6-mer frequency, TF over GST control) | binding signal (ELK4): 1.33 fold enrichment (6-mer frequency, TF over GST control) | binding signal (ETV2): 1.34 fold enrichment (6-mer frequency, TF over GST control) | binding signal (ELF3): 1.31 fold enrichment (6-mer frequency, TF over GST control) | binding signal (CRX): 1.27 fold enrichment (6-mer frequency, TF over GST control) | binding signal (ETV1): 1.16 fold enrichment (6-mer frequency, TF over GST control) | binding signal (ERF): 1.16 fold enrichment (6-mer frequency, TF over GST control) | binding signal (ETV3L): 1.24 fold enrichment (6-mer frequency, TF over GST control) | binding signal (ETS2): 1.19 fold enrichment (6-mer frequency, TF over GST control) | binding signal (SPDEF): 1.18 fold enrichment (6-mer frequency, TF over GST control) | binding signal (ETV7): 1.28 fold enrichment (6-mer frequency, TF over GST control) | binding signal (ELF5): 1.16 fold enrichment (6-mer frequency, TF over GST control) | binding signal (ETV3): 1.32 fold enrichment (6-mer frequency, TF over GST control) | binding signal (ETV6): 1.23 fold enrichment (6-mer frequency, TF over GST control)
